Screening data from PubChem BioAssay.
In the library only some 6.2% were active in any assay of this set; here they are far more common.
LASV entry inh: blocks Lassa virus binding to or entry into cells. Lassa virus pseudotype entry inhibition, cell reporter. Potency, µM (highest dose often 37.9 µM), for the others: at the top dose activity change, negative = inhibition, most hits filed as inhibitors. 1.2% of 300,000 active. AID 540256; calls by dose curve; tested in HEK293 cells; note: potency is the fitted concentration of half-maximal effect; nearly all actives have a fitted effect of over 50% in size
FMDV inh: blocks foot and mouth disease virus; 1.2% of 410,000 active; FMDV antiviral cell-based qHTS; AID 1159524; Potency, µM (highest dose often 57.9 µM), for inactives: at the highest dose activity change, negative = inhibition, actives largely listed as inhibitors; calls by dose curve; tested in HEK293T cells; note: read-out not given here; potency is the fitted concentration of half-maximal effect; nearly all actives have a fitted effect of over 45% in size
HCMV antiviral: inhibitors of human cytomegalovirus. HFF cells, HCMV-luciferase reporter, 72 h; stronger effect = lower value. activity change, negative = inhibition, % at 57.5 µM. 4.5% of 410,000 active; in the data active = activity change below about -60%; inconclusive = no clear call, values can overlap the other calls; inactive = above about -39%
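Two compound doses tested in HFFs infected with HCMV-luciferase, MOI 1 PFU/cell, 72 h at 37C. Lysate luminescence read with OneGlo; data normalized against buffer-only and 10uM Salinomycin inhibitor controls.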
MARV entry inh: inhibitors of Marburg virus binding or cell entry. Marburg virus pseudotyped entry inhibition, cell reporter. Potency, µM (highest dose often 37.8 µM), for inactives: at the top dose activity change, negative = inhibition, actives largely listed as inhibitors. 1.8% of 300,000 active. AID 540276; calls by dose curve; tested in HEK293 cells; note: potency is the fitted concentration of half-maximal effect
* marks the source's active call; other numbers are inactive results; ? = inconclusive; · = no result given; [ ] = dose if it differs, or a comment. % is set by controls: 0 for no effect and ±100 for the full control effect.

SMILES	LASV entry inh	FMDV inh	HCMV antiviral	MARV entry inh
COc1ccc(C2CC(c3cccc(C(F)(F)F)c3)=NN2c2ccc(S(N)(=O)=O)cc2)cc1 (stereo unspecified)	·	0%	-101*	·
Cc1ccc(NC(=O)c2cc(C)nc3ccccc23)cc1	·	-1%	15	·
Cc1cc(C)c(NC(=O)Cn2c(=O)n(CCC(=O)NCc3ccc4c(c3)OCO4)c(=O)c3ccccc32)c(C)c1	6%[46.1 µM]	21%	5	?
O=C(C=Cc1ccccc1)c1cccs1	19%	?	-38	?
Cc1cc(C(C)(C)C)cc(C)c1C[n+]1ccc2ccccc2c1	·	?	-96*	·
O=C(Nc1nc2ccc(S(=O)(=O)N3CCCC3)cc2s1)C1CCCCC1	-25%	-9%	-62*	?
CS(=O)(=O)Nc1ccc(C2=NN(C(=O)CCCC(=O)O)C(c3cccs3)C2)cc1 (stereo unspecified)	17%[46.1 µM]	-1%	-84*	-16%[46.1 µM]
Cc1cccc(NC(=O)Nc2ccc([N+](=O)[O-])cc2)n1	·	29%	-62*	·
COc1cc(OC)c(NC(=O)Nc2cc(C)on2)cc1Cl	·	9%	·	·
CCOC(=O)c1sc(NC(=O)c2cc(-c3ccc(C)cc3)nc3ccccc23)c(C#N)c1C	5%	?	-103*	18%
COc1cccc(CC2(CO)CCCN(Cc3c(C)cc(C)cc3-n3cccn3)C2)c1 (stereo unspecified)	·	-11%	-69*	·
COc1ncnc2c1sc1nc(-c3ccccc3)c3c(c12)CCCC3	·	-23%	?	·
COc1ccccc1NC(=O)N1CCN(c2cccc(C(F)(F)F)c2)CC1	8%	?	-37	20%
COc1ccc(N(C)C(=O)C2CCN(S(=O)(=O)c3cccc4nonc34)CC2)c(OC)c1	?	-25%	-61*	?
O=C(CN1CCN(c2ccc(O)cc2)CC1)Nc1cc([N+](=O)[O-])ccc1Cl	4%	?	-69*	?
O=C(Nc1ccccn1)c1c(O)c2cccc3c2n(c1=O)CCC3	?	12%	154	?
COc1ccc(-c2nc(Cn3c(SCc4ccc(C)cc4)nc4cccnc43)c(C)o2)cc1OC	?	-9%	-98*	·
COc1ccc(C2=NCC(=O)N(CC(=O)NCc3ccco3)c3sc4c(c32)CCCC4)cc1	0%	·	53	?
CCCS(=O)(=O)c1nc(S(=O)(=O)c2ccc(C)cc2)c(N2CCN(CC)CC2)s1	·	-2%	-80*	·
COc1ccc(Br)c(C(=O)Nc2nc3ccccc3[nH]2)c1	5%[46.1 µM]	32%	-18	?
Cc1nc(Cl)c(C(=O)NCc2ccccc2)c(C)c1Cl	-1%	-2%	-70*	-5%
C/C(=N/NC(=O)NC12CC3CC(CC(C3)C1)C2)c1ccccc1	·	7%	-62*	·
COc1cccc([C@@H]2Oc3ccc(Br)cc3C[C@@H]2OC(=O)Nc2cc(OC)c(OC)c(OC)c2)c1	·	·	·	-5%[14.2 µM]
O=C(CC(=O)Nc1ccccc1F)Nc1ccc2nc3n(c(=O)c2c1)CCCCC3	12%[46.1 µM]	-2%	-11	8%[46.1 µM]
CCN1C(=O)/C(=C\C=C2/C=CC=CN2CC)SC1=S	-19%	-44%	47	2%
SMILES	LASV entry inh	FMDV inh	HCMV antiviral	MARV entry inh
Cc1occc1C(=O)N/N=C/c1cccnc1	?	0%	0	-1%
Cc1ccnc(Sc2ccc([N+](=O)[O-])cc2[N+](=O)[O-])n1	?	?	-22	13µM*
CC(=O)Nc1nonc1-c1nnc(SCc2ccccc2F)n1C	17%[46.1 µM]	-20%	24	8%[46.1 µM]
CC1(C)C[C@H]2C3=CCC4[C@@]5(C)CC[C@H](O)[C@@](C)(CO)C5CC[C@@]4(C)[C@]3(C)C[C@@H](O)[C@@]2(CO)[C@@H](O)[C@@H]1O (stereo partly specified)	·	-18%	-73*	·
Cc1c(C(=O)NCc2ccc(C(F)(F)F)cc2)sc(=O)n1Cc1ccc(S(=O)(=O)N(C)C)cc1	·	?	-73*	·
COc1ccc(C(C[N+](=O)[O-])c2c(-c3ccccc3)cc3ccccn23)c(OC)c1 (stereo unspecified)	-21%	-8%	-71*	-35%
Cc1no[n+]([O-])c1COc1cccc(/C=N/Nc2nncn2N)c1	·	0%	-82*	·
CC(=O)Oc1ccc2c(c1)CCC1C2CC[C@]2(C)C(=O)CCC12 (stereo partly specified)	·	14%	·	·
Cc1sc(NC(=O)c2ccco2)nc1-c1ccc2c(c1)CC(C)N2C(=O)C1CC1 (stereo unspecified)	9.2µM*	14µM*	-97*	10µM*
COc1ccc(NC(=O)COCc2cc(-c3cccs3)on2)cc1	-1%[46.1 µM]	10%	8	·
CSc1ncccc1C(=O)N1CCCC(C(=O)c2ccc3ccccc3c2)C1 (stereo unspecified)	11µM*	?	-5	?
CC1(C)CC[C@]2(C)CC[C@@]3(C)C(=CCC4[C@@]5(C)CCC(O)C(C)(C)C5CC[C@@]43C)C2C1 (stereo partly specified)	·	-6%	·	·
COCCNC(=S)N1CCc2cc(OC)c(OC)cc2C1COc1cc(C)cc(C)c1 (stereo unspecified)	-1%	-14%	21	7.9µM*
O=C1N=C2C=CC=CC2c2ccccc21 (stereo unspecified)	·	·	·	17%
Cc1ccccc1NC(=O)COC(=O)c1ccc(S(C)(=O)=O)c([N+](=O)[O-])c1	21µM*	32µM*	-93*	9.2µM*
c1cncc(CNc2ncnc3ccc(-c4ccoc4)cc23)c1	·	0%	-83*	·
COC(=O)C1=C(C)N(Cc2ccccc2)C(=NCCc2cccnc2)NC1c1ccc(Br)cc1 (stereo unspecified)	?	·	·	4%[14.2 µM]
CCOC(=O)c1cnc(SCc2nc(N)nc(Nc3ccc(F)cc3)n2)nc1N	?	?	-96*	?
CCOc1ccc(S(=O)(=O)N(C)C)cc1-c1nc2c(C(C)(C)C)nn(C)c2c(=O)[nH]1	-20%	·	-17	2%
CCCN(CCC)S(=O)(=O)c1ccc(C(=O)NCc2ccco2)cc1	0.79µM*	-6%	-28	2%
O=C(Cc1cccc([N+](=O)[O-])c1)NCc1nc2cccnc2n1Cc1ccc(F)cc1	-14%[46.1 µM]	-3%	13	·
CCOC(=O)N1CCN(c2c(-c3ccccc3)c3cc(Cl)ccc3[nH]c2=O)CC1	?	-25%	-23	3%
Cc1c(NC(=O)C(C)Sc2nc(N)cc(=O)[nH]2)c(=O)n(-c2ccccc2)n1C (stereo unspecified)	·	-15%	-63*	·
CN=C1S/C(=C\c2cc(C)n(-c3ccccc3F)c2C)C(=O)N1C	?	-11%	-66*	?
Cn1c(SC2=CS(=O)(=O)c3ccccc32)nc2ccccc21	?	28µM*	-98*	?
N#C/C(=C\c1cccnc1)c1ccc([N+](=O)[O-])cc1	?	-16%	-37	-29%
O=C(NCC1CCCO1)c1cc2c([nH]c3ccccc32)c(-c2cccc(Br)c2)n1 (stereo unspecified)	·	?	-72*	·
